Values joined by “and” are separate entries in the source; they are usually repeats but may differ in a detail not shown here. Equal entries are not always repeated. Records with an inconclusive call do not appear. Unmarked numbers belong to inactive results. Calls come from the whole dose curve; as a rule, active = well fitted activation curve with a large enough effect; inconclusive = small, poorly fitted or top-dose-only effect; inactive = no such curve, though single readings can be large or run the other way. Starred links: 1 amine or outer side, 2 acyl side, 3 side chain; linkers in the order of their positions; H or OH if unused. Positions of bridges follow the written chain, without caps; N, C: chain ends. Non-standard residues stand in square brackets, D forms with d. Residues, ends and D or L forms follow the SMILES beside them. ξ: configuration not given here. *: point of attachment. X11 = NC1=NCCC(C(N[*:1])C(=O)[*:2])N1; ΔAla(3-NHCONH2) = NC(=O)NC=C(N)C(=O)O; ξβ3hOrn = NCCCC(N)CC(=O)*; Dap = NC[CH](N)C(=O)O

Cellular tumor antigen p53 (Homo sapiens), sequence (P04637 whole entry, looked up): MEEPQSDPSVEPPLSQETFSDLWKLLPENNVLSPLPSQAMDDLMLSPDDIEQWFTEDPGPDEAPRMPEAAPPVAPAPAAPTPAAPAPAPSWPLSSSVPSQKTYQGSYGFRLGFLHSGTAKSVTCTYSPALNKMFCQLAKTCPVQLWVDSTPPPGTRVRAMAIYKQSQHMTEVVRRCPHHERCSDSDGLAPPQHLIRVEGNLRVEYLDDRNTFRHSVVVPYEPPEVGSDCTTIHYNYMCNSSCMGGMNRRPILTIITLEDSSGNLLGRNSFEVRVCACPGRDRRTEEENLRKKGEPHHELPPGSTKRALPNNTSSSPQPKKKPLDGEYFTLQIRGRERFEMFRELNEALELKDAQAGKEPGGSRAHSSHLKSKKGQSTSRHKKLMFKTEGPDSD

The target of the experiment is Cellular tumor antigen p53 (Homo sapiens) (UniProt P04637). In words: Primary qHTS for small molecule compounds that upregulate eGFP-tagged delta133p53alpha (in N-terminal) cells. (AID 2060322).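 Note: series mostly up to about 56 µM; 0% = DMSO vehicle and 100% = reference activator; nearly all actives have a fitted effect of over 75% in size.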 The note with it: NCI-H358 eGFP-delta133p53alpha fluorescence, 24 h; activation: hits give high values. The essentials:
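NCI-H358 cells pre-induced 24 h with 10 ng/ml doxycycline for eGFP-delta133p53alpha, plated dox-free and exposed 24 h at 37C to titrated compounds. Fixed, Hoechst-stained; gated GFP peak intensity by laser scanning cytometry, normalized to DMSO (0%) and 57.5 uM 5-azacytidine (100%).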
Background: Quantitative high-throughput screening tests each substance at several concentrations.
On to `Cc1ccc(CCn2c3c(c4cc(Cl)ccc42)CN(C)CC3)cn1`, for which the activation is -20.9%.

For `NCCCC(N)CC(=O)NCC1NC(=O)C(CO)NC(=O)C(N)CNC(=O)C(C2CCN=C(N)N2)NC(=O)C(=CNC(N)=O)NC1=O` (stereo not drawn) (H-[Dap]S[Dap](ξβ3hOrn)[ΔAla(3-NHCONH2)][X11]; lactam 1-C; configuration not given here), the activation was -4.18%.

Take `CC1(C)O[C@H]2C[C@@H]3[C@H]4CCC5=CC(=O)C=C[C@]5(C)[C@@]4(F)[C@@H](O)C[C@]3(C)[C@]2(C(=O)CO)O1`: the activation was 8.11%.

With `NC(=O)NN=Cc1ccc([N+](=O)[O-])o1`, the activation was 13.5%.

As for `C=C1C(=CC=C2CCC[C@]3(C)[C@@H]([C@H](C)CCCC(C)(C)O)CC[C@@H]23)C[C@@H](O)C[C@@H]1O`, the activation is -4.26%.

Regarding `COC(=O)c1cc(Cl)ccc1OC`, the activation was 2.51%.

In the case of `CC(C)[N+]1(C)[C@@H]2CC[C@H]1CC(OC(=O)C(CO)c1ccccc1)C2` (stereo not given in full), the activation is 33.8%.

For `C[C@@H]1C[C@H]2[C@@H]3CCC4=CC(=O)C=C[C@]4(C)[C@@]3(F)[C@@H](O)C[C@]2(C)[C@@]1(O)C(=O)COC(=O)c1ccncc1`, the activation is -8.37%.

In the case of `Nc1ccc(C(=O)OCC(O)CO)cc1` (stereo not given), the activation was 6.21%.

`O=C(C=Cc1cccc(S(=O)(=O)Nc2ccccc2)c1)NO`: the activation is 49%.

For `CC=CC[C@@H](C)C(=O)[C@H]1C(=O)N[C@@H](C(C)C)C(=O)N(C)CC(=O)N(C)[C@@H](CC(C)C)C(=O)N[C@@H](C(C)C)C(=O)N(C)[C@@H](CC(C)C)C(=O)N[C@@H](C)C(=O)N[C@H](C)C(=O)N(C)[C@@H](CC(C)C)C(=O)N(C)[C@@H](CC(C)C)C(=O)N(C)[C@@H](C(C)C)C(=O)N1C`, the activation was 34.2%.

`CCCOC(=O)c1ccc(N)cc1`: the activation is 0%.

In the case of `C=CCc1cc(OC)c(O)c(C(=O)NCCO)c1`, the activation was -4.18% and -21%.

For `c1ccc(OCc2ccc(CCCN3CCOCC3)cc2)cc1`, the activation is -7.53%.

With `COc1ccc(CCC(C)=O)cc1`, the activation is -5.86%.

Consider `CCC(=O)Nc1ccc(O)cc1`, for which the activation was -18.6%.

For the compound `CC1CCC2(OC1)OC1CC3C4CCC5C[C@@H](O[C@@H]6O[C@H](CO[C@@H]7OC[C@@H](O)[C@H](O)[C@H]7O)[C@H](O)[C@H](O)[C@H]6O)CC[C@]5(C)C4CC[C@]3(C)C1C2C` (stereo not given in full), the activation is 8.4%.

With `CN1CCN(N)CC1`, the activation was 0.837%.

As to `NNc1nnc(NN)c2ccccc12`, the activation was -35.1%.

As for `CS(=O)(=O)c1ccc([C@@H](O)[C@@H](CO)NC(=O)C(Cl)Cl)cc1`, the activation is 15.3% and 17.8%.

On to `CC1(C)OC[C@@H](COC(=O)CCc2ccc(OC[C@@H](O)CNCCNC(=O)N3CCOCC3)cc2)O1`, for which the activation is 10%.

For the compound `CCCCC/C=C\C/C=C\CCCCCCCC(=O)NC(C)c1ccccc1` (stereo not given), the activation was 0%.

For `COC1=C(OC)C(=O)C(CC=C(C)CCC=C(C)CCC=C(C)CCC=C(C)CCC=C(C)CCC=C(C)CCC=C(C)CCC=C(C)CCC=C(C)CCC=C(C)C)=C(C)C1=O`, the activation is 0.831%.

`CC(C)(C)c1cc(C=O)cc(C(C)(C)C)c1O`: the activation was -16.4%.

In the case of `CCN(CC)CCOC(=O)C1(c2ccccc2)CCCC1`, the activation is 3.35%.

As for `CC(C)CCCC(C)NCCC(C)C` (stereo not given), the activation was -13.4%.

Take `C=CC[N+]1([C@H]2C[C@H]3[C@@H]4CC[C@H]5C[C@H](O)[C@@H](N6CCOCC6)C[C@]5(C)[C@@H]4CC[C@]3(C)[C@H]2OC(C)=O)CCCC1`: the activation was 4.45%.

As to `CC(=O)Nc1c(I)cc(I)c(C(=O)O)c1I`, the activation was -3.95%.

On to `CN1CC(=O)NC1=N`, for which the activation is -5.08%.

For the compound `COC(=O)c1ccc(NC(C)=O)cc1OC`, the activation was -12.6%.

For the compound `O=c1[nH]c2ccccc2c(=O)n1CCCl`, the activation was 6.21%.

With `O=C(O)P(=O)(O)O`, the activation was -13%.

Take `c1ccc(CC2=NCCN2)cc1`: the activation is -3.95%.

For the compound `CC(Cc1cccc(C(F)(F)F)c1)NCCOC(=O)c1ccccc1` (stereo not given), the activation was 17.6%.

Consider `CN1CCN(c2c(F)cc3c(=O)c(C(=O)O)cn4c3c2OCN4C)CC1`, for which the activation was -9.21%.

As for `Cc1c(N(C)CS(=O)(=O)O)c(=O)n(-c2ccccc2)n1C`, the activation was -7.34%.

Consider `CC(=O)N[C@@H](CC(C)C)C(=O)O`, for which the activation is 0%.

Turning to `CC(=O)OCC(=O)[C@@]1(O)[C@H](OC(C)=O)C[C@H]2[C@@H]3CCC4=CC(=O)C=C[C@]4(C)[C@@]3(F)[C@@H](O)C[C@@]21C`, the activation was 4.18%.

Turning to `CN(C)CCC=C1c2ccccc2COc2ccc(CC(=O)O)cc21`, the activation is 16.8%.

On to `CCCC(=O)c1cc(O)c(O)cc1O`, for which the activation was -37.9%.

(Values after PubChem BioAssay (NCATS).)
